Each structure is given as a SMILES string. Inconclusive results are not listed. The source made the active and inactive calls. Unless noted, the call rests on the fitted dose curve.

We go through eight compounds from PubChem BioAssay (Tox21).

A short description of test [1]: Nuclear factor erythroid 2-related factor 2/antioxidant responsive element (Nrf2/ARE) small molecule agonists: qHTS cell viability counter screen in human keratinocytes (AID 1919968; active means well fitted curve in the direction sought with a large enough effect in the repeat runs; an effect the other way counts as inactive or inconclusive; further: nearly all actives have a fitted effect of over 55% in size). Put shortly:
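Measured as CellTiter-Fluor fluorescence, this readout tracks cytotoxicity in the same wells as the ARE-luciferase screen. HaCaT reporter cells (1,500/well) received compounds after a 5 h pre-incubation and were exposed for 23 h.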
(In general: qHTS replaces the single test concentration by a dilution series.)

A short description of test [2]: Nuclear factor erythroid 2-related factor 2/antioxidant responsive element (Nrf2/ARE) small molecule agonists: luciferase reporter gene qHTS assay in human keratinocytes (AID 1919969). Further: nearly all actives have a fitted effect of over 35% in size. Further: potency means the concentration at half of the fitted maximal effect. Background: Reporter assays use an easily measured gene product as a stand-in for the process of interest.
For test [3], the target named is Gonadotropin-releasing hormone receptor (Homo sapiens) (UniProt P30968). As to the kind of experiment: Human gonadotropin-releasing hormone receptor (GnRHR) small molecule agonists, calcium flux assay in GnRHR-HEK293 cells (AID 1920063). Further: nearly all actives have a fitted effect of over 35% in size. Put shortly: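 Fluorescence kinetics (480 nm excitation, 540 nm emission; 3 min, 1 s steps) report calcium mobilisation in human GnRHR-HEK293 cells in agonist mode. Dye incubation: 1 h, 37 C.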
(Calcium flux is commonly read through the fluorescence of an indicator in the cells.)

Test [4] deals with KiSS-1 receptor (Homo sapiens) (UniProt Q969F8). As to the kind of experiment: Human kisspeptin (KISS1R) small molecule agonists, calcium flux assay in KISS1R-HEK293 cells (AID 1920064; active means well fitted curve in the direction sought with a large enough effect in the repeat runs; an effect the other way counts as inactive or inconclusive). The essentials: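 Measures KISS1R agonism through calcium-sensitive dye fluorescence in stably transfected HEK293 cells, read for 3 min after pin-tool compound delivery; 15-point titrations in triplicate.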

Test [5] in a line: G protein-coupled receptor (GPCR) small molecule agonists, calcium flux assay: HEK293 wild type cell line counter screen (AID 1920065). The essentials: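 Readout: fluorescence at 480 nm excitation/540 nm emission, sampled at 1 s intervals for 3 min. Cells had been cultured 18 h, then dye-loaded 1 h at 37 C before compound or ATP addition.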
The nature of test [6]: p53 small molecule agonists, cell-based qHTS assay with human liver microsomes (AID 1963577). Put shortly: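 p53RE-bla reporter cells were pre-incubated 5 h at 37 C, then treated with compounds plus human liver microsomes (0.5 mg/mL final) and NADPH (0.5 mg/mL final) for 16 h at 37 C. Beta-lactamase activity was read by LiveBLAzer fluorescence after 2 h at room temperature.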

The nature of test [7]: p53 small molecule agonists, cell-based qHTS assay with rat liver microsomes (AID 1963578). Put shortly: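 p53RE-bla cells were exposed to compounds together with rat liver microsomes (0.5 mg/mL final) and NADPH (0.5 mg/mL final) for 16 h at 37 C, then read by LiveBLAzer beta-lactamase fluorescence after 2 h at room temperature.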
A short description of test [8]: p53 small molecule agonists, cell-based qHTS assay with human liver microsomes: qHTS cell viability counter screen (AID 1963579). Further: nearly all actives have a fitted effect of over 45% in size. Put shortly:
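p53RE-bla cells (4,000/well) were pre-incubated 5 h at 37 C, then given compounds in DMSO plus human liver microsomes (0.5 mg/mL final) and NADPH (0.5 mg/mL final) for 16 h at 37 C. Viability was read by CellTiter-Glo luminescence.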

A short description of test [9]: p53 small molecule agonists, cell-based qHTS assay with rat liver microsomes: qHTS cell viability counter screen (AID 1963580). Further: nearly all actives have a fitted effect of over 45% in size. The essentials:
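Viability is assessed in parallel with the p53 reporter read: HCT-116 p53RE-bla cells receive compounds plus rat microsomes and NADPH (0.5 mg/mL final apiece), incubate 16 h at 37 C, and then CellTiter-Glo luminescence is recorded.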

A short description of test [10]: p53 small molecule agonists, cell-based qHTS assay (AID 1963582; active means well fitted activation curve with a large enough effect in the signal ratio in the repeat runs, not every such curve was filed as active; the % refers to the signal ratio). Put shortly: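 Compounds are pin-transferred in DMSO onto p53RE-bla cells and incubated 16 h at 37 C. The B/G FRET beta-lactamase substrate is then applied for 2 h at RT and fluorescence recorded.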
In test [11] the target is 5-hydroxytryptamine receptor 2A (Homo sapiens) (UniProt P28223). Description: 5-hydroxytryptamine receptor 2A (HTR2A) small molecule agonists, cell-based qHTS assay (AID 1963587). Further: nearly all actives have a fitted effect of over 30% in size. Put shortly:
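CHO cells stably expressing human HTR2A, plated 18 h, loaded with calcium dye 1 h at 37 C. Agonist mode: compounds added and intracellular calcium fluorescence recorded kinetically for 2 min at 1 sec intervals.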

In test [12] the target is Muscarinic acetylcholine receptor M1 (Homo sapiens) (UniProt P11229). As to the kind of experiment: Cholinergic receptor muscarinic 1 (CHRM1) small molecule antagonists, cell-based qHTS assay (AID 1963588). Further: nearly all actives have a fitted effect of over 40% in size. The essentials:
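CHRM1-CHO calcium-flux assay, antagonist mode. Cells were seeded 18 h, dye-loaded 1 h at 37 C and given compound for 5 min at RT, then acetylcholine was added at 50nM. FDSS fluorescence was read 3 min; 15 concentrations, three runs.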

The target is the same in test [13]. Description: Cholinergic receptor muscarinic 1 (CHRM1) small molecule agonists, cell-based qHTS assay (AID 1963589). Further: nearly all actives have a fitted effect of over 35% in size. The essentials:
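Each compound was tested at 15 concentrations across three independent runs on dye-loaded CHO cells stably expressing human CHRM1, reading intracellular calcium fluorescence kinetically at 1 sec intervals.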

Test [14] is described as follows: cAMP Responsive Elements (CRE) small molecule agonists, cell-based qHTS assay (AID 1963590). The essentials:
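Cell line: CRE-bla HEK 293T; medium DMEM/10% dialyzed FBS/0.1 mM NEAA/1 mM pyruvate/25 mM HEPES; 3 h compound exposure; beta-lactamase FRET readout after 2 h substrate loading at RT.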

Test [15] can be described thus: cAMP Responsive Elements (CRE) small molecule antagonists, cell-based qHTS assay (AID 1963591; active means well fitted inhibition curve with a large enough effect in the signal ratio in the repeat runs, not every such curve was filed as active; the % refers to the signal ratio). Put shortly:
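Inhibition of NKH477-driven (0.25 uM final) CRE-beta-lactamase signal in HEK293T cells, 3 h compound exposure at 37 °C, detected by FRET substrate fluorescence.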

Test [16] deals with Beta-2 adrenergic receptor (Homo sapiens) (UniProt P07550). As to the kind of experiment: Adrenergic beta2 receptor (ADRB2) small molecule agonists, cell-based qHTS assay (AID 1963593).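 Further: CHO cells stably overexpressing human ADRB2.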 The essentials: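 CHO cells stably over-expressing ADRB2 were plated overnight at 37C, then dosed with compounds plus a stimulation mix containing 100uM IBMX and 25uM Ro-20-1724 for 0.5hr at room temperature. cAMP was measured by HTRF competition, 1hr.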

Test [17] addresses D(2) dopamine receptor (Homo sapiens) (UniProt P14416). As to the kind of experiment: Dopamine D2 receptor (DRD2) small molecule antagonists, cell-based qHTS assay (AID 1963595; active means well fitted inhibition curve with a large enough effect in the signal ratio in the repeat runs, with a control signal flat; the % refers to the signal ratio). Put shortly:
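Cells were plated and grown for 24 h at 37 °C. Ro20-1724 (0.1 mM final) went in first, then compound for 10 min. NKH477 (200 nM) with quinpirole (12 nM) followed for 30 min at RT, then HTRF detection reagents for 1 h.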

For test [18] the target is unchanged. Description: Dopamine D2 receptor (DRD2) small molecule agonists, cell-based qHTS assay (AID 1963594). Further: nearly all actives have a fitted effect of over 35% in size. The essentials:
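HEK293 cells stably expressing human DRD2, pre-treated with PDE inhibitor Ro20-1724 (0.1 mM final) and compound 10 min at room temperature, then stimulated with NKH477 (200nM […]) for 30 min. cAMP read by HTRF (665/620 nm).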

Test [19] concerns the target Beta-2 adrenergic receptor (Homo sapiens) (UniProt P07550). As to the kind of experiment: Adrenergic beta2 receptor (ADRB2) small molecule antagonists, cell-based qHTS assay (AID 1963592). Further: series mostly up to about 92 µM; nearly all actives have a fitted effect of over 50% in size. Put shortly:
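Cells (CHO, stable ADRB2 overexpression) incubated 18-20hr at 37C; compounds added from DMSO; agonist mix (1nM isoproterenol, 100uM IBMX, 25uM Ro-20-1724) added; 0.5hr RT; d2-cAMP and anti-cAMP-cryptate added; 1hr RT; 665/615 nm read.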

Chain of D(2) dopamine receptor (Homo sapiens) (P14416 whole entry, looked up): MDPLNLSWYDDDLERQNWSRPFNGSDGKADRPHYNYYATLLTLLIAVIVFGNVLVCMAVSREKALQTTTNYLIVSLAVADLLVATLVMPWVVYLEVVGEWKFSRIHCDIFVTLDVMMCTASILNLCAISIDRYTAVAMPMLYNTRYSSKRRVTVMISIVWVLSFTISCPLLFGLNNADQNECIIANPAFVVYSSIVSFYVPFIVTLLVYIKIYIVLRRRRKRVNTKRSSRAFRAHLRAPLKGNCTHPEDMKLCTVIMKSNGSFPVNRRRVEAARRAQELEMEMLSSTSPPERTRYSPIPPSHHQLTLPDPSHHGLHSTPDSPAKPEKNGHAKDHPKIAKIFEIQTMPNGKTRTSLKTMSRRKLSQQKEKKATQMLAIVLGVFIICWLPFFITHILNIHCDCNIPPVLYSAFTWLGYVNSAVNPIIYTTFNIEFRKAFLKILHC
Chain of KiSS-1 receptor (Homo sapiens) (Q969F8 whole entry, looked up): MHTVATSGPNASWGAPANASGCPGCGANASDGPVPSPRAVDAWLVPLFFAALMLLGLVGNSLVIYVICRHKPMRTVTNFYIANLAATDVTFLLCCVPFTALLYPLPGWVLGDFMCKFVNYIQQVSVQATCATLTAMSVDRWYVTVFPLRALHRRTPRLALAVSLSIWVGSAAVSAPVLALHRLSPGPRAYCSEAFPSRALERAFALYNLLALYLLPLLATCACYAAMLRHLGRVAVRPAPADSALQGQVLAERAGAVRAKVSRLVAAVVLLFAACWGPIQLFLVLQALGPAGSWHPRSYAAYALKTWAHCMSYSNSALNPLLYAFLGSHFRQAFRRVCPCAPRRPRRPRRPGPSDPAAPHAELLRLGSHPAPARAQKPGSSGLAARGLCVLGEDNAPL
Chain of Muscarinic acetylcholine receptor M1 (Homo sapiens) (P11229 whole entry, looked up): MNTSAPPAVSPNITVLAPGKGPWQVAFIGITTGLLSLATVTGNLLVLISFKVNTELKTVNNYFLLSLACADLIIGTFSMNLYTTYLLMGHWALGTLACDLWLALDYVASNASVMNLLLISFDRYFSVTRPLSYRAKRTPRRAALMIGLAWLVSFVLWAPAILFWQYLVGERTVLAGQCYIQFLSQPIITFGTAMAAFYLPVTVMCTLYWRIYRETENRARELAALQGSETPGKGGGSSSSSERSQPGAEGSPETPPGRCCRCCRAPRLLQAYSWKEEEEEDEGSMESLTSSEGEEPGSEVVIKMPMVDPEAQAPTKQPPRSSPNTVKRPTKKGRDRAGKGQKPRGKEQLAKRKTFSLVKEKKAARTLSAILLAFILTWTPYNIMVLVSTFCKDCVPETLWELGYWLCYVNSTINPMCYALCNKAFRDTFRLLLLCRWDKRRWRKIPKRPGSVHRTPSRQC
Chain of Gonadotropin-releasing hormone receptor (Homo sapiens) (P30968 whole entry, looked up): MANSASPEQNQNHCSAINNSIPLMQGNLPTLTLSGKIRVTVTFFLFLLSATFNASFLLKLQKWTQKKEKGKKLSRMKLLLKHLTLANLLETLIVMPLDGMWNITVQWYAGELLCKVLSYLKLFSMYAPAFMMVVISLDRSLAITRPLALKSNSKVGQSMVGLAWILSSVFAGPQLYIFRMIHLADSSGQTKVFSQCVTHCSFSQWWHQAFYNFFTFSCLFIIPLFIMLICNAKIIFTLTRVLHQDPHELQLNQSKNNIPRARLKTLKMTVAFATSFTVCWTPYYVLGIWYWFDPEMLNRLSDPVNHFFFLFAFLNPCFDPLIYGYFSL
Chain of 5-hydroxytryptamine receptor 2A (Homo sapiens) (P28223 whole entry, looked up): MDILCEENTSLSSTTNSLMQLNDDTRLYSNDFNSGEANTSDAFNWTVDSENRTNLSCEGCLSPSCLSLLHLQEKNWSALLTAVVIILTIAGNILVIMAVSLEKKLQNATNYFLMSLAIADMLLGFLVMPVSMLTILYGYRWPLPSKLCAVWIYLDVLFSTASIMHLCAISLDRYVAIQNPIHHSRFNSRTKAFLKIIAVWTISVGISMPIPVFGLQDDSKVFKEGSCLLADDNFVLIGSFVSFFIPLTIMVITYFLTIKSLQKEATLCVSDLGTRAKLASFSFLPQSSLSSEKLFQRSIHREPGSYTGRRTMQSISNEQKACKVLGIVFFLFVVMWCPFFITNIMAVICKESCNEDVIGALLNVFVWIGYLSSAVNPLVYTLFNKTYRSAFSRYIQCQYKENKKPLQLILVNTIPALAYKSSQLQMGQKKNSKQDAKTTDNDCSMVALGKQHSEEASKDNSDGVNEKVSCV
Chain of Beta-2 adrenergic receptor (Homo sapiens) (P07550 whole entry, looked up): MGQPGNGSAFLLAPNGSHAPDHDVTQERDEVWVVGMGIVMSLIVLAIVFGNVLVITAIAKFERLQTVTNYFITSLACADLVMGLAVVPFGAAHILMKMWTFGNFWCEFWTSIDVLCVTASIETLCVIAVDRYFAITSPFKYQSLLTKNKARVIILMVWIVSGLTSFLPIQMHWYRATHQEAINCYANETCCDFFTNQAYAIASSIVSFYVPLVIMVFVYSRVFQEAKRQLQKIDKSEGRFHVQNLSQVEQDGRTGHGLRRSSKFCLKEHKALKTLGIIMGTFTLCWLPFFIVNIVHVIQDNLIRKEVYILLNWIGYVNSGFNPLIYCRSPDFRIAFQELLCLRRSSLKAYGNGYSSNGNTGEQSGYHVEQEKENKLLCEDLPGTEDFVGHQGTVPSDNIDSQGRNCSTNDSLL

Take `Cc1cn([C@H]2C[C@H](F)[C@@H](CO)O2)c(=O)[nH]c1=O`: the Potency entry in [1], in [2], in test [3], in test [4], in test [5] and in test [6] was “inactive” each time. For the same compound, the Potency entry in [7], in test [8], in test [9], in test [10], in test [11] and in test [12] was “inactive” each time. The Potency result in [13], in test [14], in [15], in [16] and in test [17] was “inactive” in each case.
Consider `CCCC(C)C(O)CC` (stereo unspecified), for which the Potency result in test [1], in [2], in [3], in test [4], in test [5] and in [6] was “inactive” each time. Besides, the Potency entry in test [7], in [8], in test [9], in test [10], in test [11] and in [12] was “inactive” throughout. For the same compound, the Potency entry in test [13], in test [14], in test [16], in test [18] and in test [17] was “inactive” in each case.
Take `O=C1c2c(O)ccc(Nc3ccc(CCO)cc3)c2C(=O)c2c([N+](=O)[O-])ccc(O)c21`: the Potency result in test [1], in test [3], in [4], in test [5], in test [6] and in test [7] was “inactive” throughout. Also, the Potency result in [8], in test [9], in [11], in [12] and in [13] was “inactive” in each case. Also, in [2], the Potency is 30.6 µM (active).
Regarding `CNC(=O)[C@H]1O[C@@H](n2cnc3c(NCc4cc(Cl)ccc4OCc4cc(C)no4)ncnc32)[C@H](O)[C@@H]1N`, the Potency entry in [1], in [2], in test [3], in [4], in [5] and in test [6] was “inactive” in each case. For the same compound, the Potency result in test [7], in test [8], in [9], in test [10], in test [11] and in [12] was “inactive” throughout. Also, the Potency entry in [13], in test [14], in test [15], in test [19], in [18] and in test [17] was “inactive” each time.
For the compound `O=c1[nH][nH]c(=O)c2cc([N+](=O)[O-])ccc12`, the Potency entry in test [1], in test [2], in test [3], in test [4], in test [5] and in test [6] was “inactive” throughout. For the same compound, the Potency result in [7], in [8], in [9], in [10], in test [12] and in [14] was “inactive” throughout. In addition, the Potency result in [15], in test [19], in test [16], in [18] and in test [17] was “inactive” throughout.
In the case of `CC12CCC(C1)C(C)(C)C2O` (stereo unspecified), the Potency entry in test [1], in test [2], in [3], in test [4], in [5] and in test [6] was “inactive” throughout. Also, the Potency result in [7], in test [8], in test [9], in [10], in test [11] and in test [12] was “inactive” each time. Besides, the Potency result in test [14], in [15], in test [19], in test [16], in test [18] and in test [17] was “inactive” in each case.
With `NC(=O)Cc1cccc(C(=O)c2ccccc2)c1N`, the Potency result in [1], in [2], in test [3], in [4], in [5] and in test [6] was “inactive” in each case. The Potency result in [7], in test [8], in [9], in test [10], in test [11] and in test [12] was “inactive” in each case. Besides, the Potency entry in test [13], in test [14], in [15], in test [19], in test [18] and in test [17] was “inactive” each time.
Regarding `CC(CN1c2ccccc2Sc2ccccc21)N(C)C` (stereo unspecified), the Potency entry in [1], in test [2], in test [3], in [4], in [5] and in test [6] was “inactive” throughout. Besides, the Potency result in test [7], in [8], in test [9], in [14], in [15] and in [19] was “inactive” in each case. Moreover, the Potency entry in [18] and in test [17] was “inactive” each time.
